PubChem BioAssay (Tox21)
Several values for one entry are separate records, joined by “and”; a condition that tells them apart may be missing. Identical values can stand only once. Results filed as inconclusive are left out. Activity calls are given as the source filed them. Unless noted, the call rests on the fitted dose curve; in most records, active means well fitted curve in the direction sought with a large enough effect in the repeat runs; inconclusive means weak or mixed curves; inactive means no such curve, though single readings can be large; an effect the other way counts as inactive or inconclusive.

Tests used:
[1] = biological target: Peroxisome proliferator-activated receptor gamma (Homo sapiens) (UniProt P37231); assay: qHTS assay to identify small molecule antagonists of the peroxisome proliferator-activated receptor gamma (PPARg) signaling pathway (AID 743191; calls by dose curve; further: nearly all actives have a fitted effect of over 30% in size; further: potency means the concentration at half of the fitted maximal effect)
Summary of the method: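 Beta-lactamase reporter under UAS control in HEK293H PPARg-bla cells; compound treatment 17 h at 37C. Read-out: fluorescence intensity after 1 h room-temperature incubation with LiveBLAzer B/G FRET substrate.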

[2] = qHTS assay to identify small molecule antagonists of the peroxisome proliferator-activated receptor gamma (PPARg) signaling pathway - cell viability counter screen (AID 743194); conditions: Potency: co-treated with 50 nM rosiglitazone unless noted; further: nearly all actives have a fitted effect of over 55% in size; further: potency means the concentration at half of the fitted maximal effect
Summary of the method: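 Viability was measured as CellTiter-Glo luminescence in GeneBLAzer PPARg UAS-bla HEK293H cells. These cells had been exposed 17 h at 37 C to compounds together with rosiglitazone at 50 nM final, with the beta-lactamase readout taken in the same wells.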

[3] = qHTS assay for small molecule agonists of the antioxidant response element (ARE) signaling pathway (AID 743202; active means well fitted activation curve with a large enough effect in the signal ratio in the repeat runs, not every such curve was filed as active; the % refers to the signal ratio; further: potency means the concentration at half of the fitted maximal effect)
Summary of the method: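 An ARE-responsive beta-lactamase gene stably integrated in HepG2 cells serves as reporter. After 5 h plating and 16 h compound incubation at 37 C, fluorescence of the B/G FRET substrate was measured.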

[4] = qHTS assay for small molecule agonists of the antioxidant response element (ARE) signaling pathway - cell viability counter screen (AID 743203; calls by dose curve; further: nearly all actives have a fitted effect of over 55% in size; further: potency means the concentration at half of the fitted maximal effect)
Summary of the method: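 ARE-bla HepG2 cells were plated, rested 5 h at 37C/5% CO2, then exposed to compounds in DMSO for 16 h. Viability was read as CellTiter-Glo luminescence after 30 min at room temperature, in the same wells as the ARE screen.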

[5] = qHTS assay for small molecule activators of the heat shock response signaling pathway - cell viability counter screen (AID 743209); further: nearly all actives have a fitted effect of over 50% in size; further: potency means the concentration at half of the fitted maximal effect
Summary of the method: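 HSE-bla HeLa cells plated overnight, then exposed to Tox21 compounds (23 nL in DMSO) for 5 h at 37 C. After the bla reporter read, CellTiter-Glo was added in the same wells and luminescence read after 30 min at room temperature.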

[6] = qHTS assay for small molecule activators of the heat shock response signaling pathway (AID 743210; active means well fitted activation curve with a large enough effect in the signal ratio in the repeat runs, with a control signal flat, not every such curve was filed as active; the % refers to the signal ratio; further: potency means the concentration at half of the fitted maximal effect;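 on activation: HeLa cells with beta-lactamase reporter driven by heat shock elements; series mostly up to about 63 µM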)
Summary of the method: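 In HSE-bla HeLa cells, 5 h compound incubation (37 C) precedes addition of LiveBLAzer B/G substrate; after 2.5 h at room temperature, fluorescence intensity indicates reporter induction.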

[7] = biological target: Aryl hydrocarbon receptor (Homo sapiens) (UniProt P35869); assay: qHTS assay to identify small molecule that activate the aryl hydrocarbon receptor (AhR) signaling pathway (AID 743085); further: nearly all actives have a fitted effect of over 15% in size; further: potency means the concentration at half of the fitted maximal effect;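 on activation: HG2L7.5c1 human HepG2 liver cells with stably integrated DRE-driven firefly reporter; series mostly up to about 70 µM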
Summary of the method: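 Cell line HG2L7.5c1 (human hepatoma, 20× DRE-luc). Plated, 5 h 37C, compound/DMSO added, 24 h 37C. CellTiter-Fluor 30 min 37C → fluorescence; then ONE-Glo 30 min RT → luminescence.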

[8] = qHTS assay to identify small molecule that activate the aryl hydrocarbon receptor (AhR) signaling pathway - cell viability counter screen (AID 743086); further: nearly all actives have a fitted effect of over 45% in size; further: potency means the concentration at half of the fitted maximal effect;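 on viability change, negative = cytotoxic: HepG2 liver cells carrying the AhR DRE luciferase reporter; series mostly up to about 70 µM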
Summary of the method: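 Cytotoxicity counter screen: CellTiter-Fluor signal (30 min, 37 C) in 4000 HepG2 cells/well carrying the DRE-luciferase reporter, following 24 h compound exposure at 37 C.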

[9] = biological target: Peroxisome proliferator-activated receptor gamma (Homo sapiens) (UniProt P37231); assay: qHTS assay to identify small molecule agonists of the peroxisome proliferator-activated receptor gamma (PPARg) signaling pathway (AID 743094; active means well fitted activation curve with a large enough effect in the signal ratio in the repeat runs, not every such curve was filed as active; the % refers to the signal ratio)
Summary of the method: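 GeneBLAzer PPARg UAS-bla HEK293H cells were plated, rested 5 h, then exposed to compounds for 17 h at 37C. Beta-lactamase activity was read by LiveBLAzer B/G FRET substrate fluorescence after 1 h at room temperature.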
On the % scale 0 is the no-effect control and ±100 the full control effect.

Sequence of Peroxisome proliferator-activated receptor gamma (Homo sapiens) (P37231 whole entry, looked up): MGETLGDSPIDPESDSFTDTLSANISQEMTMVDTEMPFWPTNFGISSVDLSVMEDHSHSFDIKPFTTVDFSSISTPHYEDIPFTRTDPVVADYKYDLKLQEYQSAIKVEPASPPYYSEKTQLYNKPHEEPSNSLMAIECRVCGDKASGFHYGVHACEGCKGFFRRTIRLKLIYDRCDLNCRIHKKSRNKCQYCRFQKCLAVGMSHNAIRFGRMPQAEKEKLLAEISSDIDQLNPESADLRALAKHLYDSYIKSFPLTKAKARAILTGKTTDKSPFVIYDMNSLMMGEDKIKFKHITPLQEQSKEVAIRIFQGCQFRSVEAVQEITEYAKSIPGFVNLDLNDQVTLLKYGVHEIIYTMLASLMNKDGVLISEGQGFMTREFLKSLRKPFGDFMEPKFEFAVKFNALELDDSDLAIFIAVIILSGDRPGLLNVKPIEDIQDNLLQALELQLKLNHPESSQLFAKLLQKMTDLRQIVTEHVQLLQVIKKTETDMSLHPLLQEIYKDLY
Sequence of Aryl hydrocarbon receptor (Homo sapiens) (P35869 whole entry, looked up): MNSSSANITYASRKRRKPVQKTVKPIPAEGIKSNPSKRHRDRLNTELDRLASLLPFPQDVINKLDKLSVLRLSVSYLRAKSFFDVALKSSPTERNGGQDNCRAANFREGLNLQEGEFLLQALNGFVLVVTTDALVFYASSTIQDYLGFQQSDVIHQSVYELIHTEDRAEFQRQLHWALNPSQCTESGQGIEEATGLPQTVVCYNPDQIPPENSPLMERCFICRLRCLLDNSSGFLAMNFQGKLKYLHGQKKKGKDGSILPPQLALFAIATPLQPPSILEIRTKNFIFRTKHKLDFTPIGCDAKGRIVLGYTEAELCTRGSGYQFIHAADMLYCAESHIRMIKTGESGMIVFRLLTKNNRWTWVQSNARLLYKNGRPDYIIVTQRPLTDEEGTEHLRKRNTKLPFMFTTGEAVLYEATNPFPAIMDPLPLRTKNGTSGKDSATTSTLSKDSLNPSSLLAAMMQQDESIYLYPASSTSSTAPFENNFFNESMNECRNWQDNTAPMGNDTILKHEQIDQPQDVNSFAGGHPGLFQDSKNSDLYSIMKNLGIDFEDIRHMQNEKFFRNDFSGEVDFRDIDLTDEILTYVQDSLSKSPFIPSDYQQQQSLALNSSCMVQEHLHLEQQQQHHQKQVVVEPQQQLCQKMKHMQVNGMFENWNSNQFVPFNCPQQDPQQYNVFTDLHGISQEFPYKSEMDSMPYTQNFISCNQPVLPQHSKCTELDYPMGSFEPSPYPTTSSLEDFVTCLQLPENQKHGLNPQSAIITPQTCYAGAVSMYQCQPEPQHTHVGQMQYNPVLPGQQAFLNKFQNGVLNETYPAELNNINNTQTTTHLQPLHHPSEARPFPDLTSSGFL

CC(Cc1ccccc1)N(C)Cc1ccco1 (stereo not drawn)
inactive: Potency [1] | Potency [2] | Potency [3] | Potency [4] | Potency [5] | Potency [6]

Cc1ccc([N+](=O)[O-])[c]2c1[O][Hg]2
active: Potency [2] 2.98 µM | Potency [4] 4.22 µM | Potency [5] 5.31 µM

c1ccc(N=NNc2ccccc2)cc1
inactive: Potency [2] | Potency [4] | Potency [5] | Potency [6]
active: Potency [7] 10 µM and 34.4 µM | Potency [3] 9.69 µM

c1ccc(Nc2ccc(Nc3ccccc3)cc2)cc1
inactive: Potency [8] | Potency [2]
active: Potency [4] 60.9 µM | Potency [5] 24.4 µM

O=C(CCCCl)c1ccc(F)cc1
inactive: Potency [1] | Potency [2] | Potency [3] | Potency [4] | Potency [5] | Potency [6]

C[C@]12Cc3cn[nH]c3C[C@@H]1CC[C@@H]1[C@@H]2CC[C@@]2(C)[C@H]1CC[C@]2(C)O
active: Potency [3] 26.6 µM
inactive: Potency [2] | Potency [4] | Potency [5]

CO/N=C(\C(=O)OC)c1ccccc1CO/N=C(\C)c1cccc(C(F)(F)F)c1
inactive: Potency [7] | Potency [8] | Potency [5]

FC(F)C(F)(F)OCC(Cn1cncn1)c1ccc(Cl)cc1Cl (stereo not drawn)
inactive: Potency [2] | Potency [4] | Potency [5] | Potency [6]
active: Potency [7] 6.82 µM

Nc1c(Cl)c(Cl)c(Cl)c(Cl)c1Cl
active: Potency [7] 50.5 µM
inactive: Potency [4] | Potency [6]

O=[N+]([O-])C(Br)Br
inactive: Potency [7] | Potency [8] | Potency [9] | Potency [5] | Potency [6]
active: Potency [4] 61.3 µM

CCn1cc[n+](C)c1 (tested in a mixture with another compound)
inactive: Potency [8] | Potency [2] | Potency [3] | Potency [4] | Potency [5]

CC#C[C@]1(O)CC[C@H]2[C@@H]3C[C@H](C)C4=CC(=O)CC[C@]4(C)[C@H]3CC[C@@]21C
active: Potency [3] 23.7 µM
inactive: Potency [2] | Potency [4] | Potency [5]

NC1CCC(CC2CCC(N)CC2)CC1 (stereo not drawn)
inactive: Potency [7] | Potency [8] | Potency [9] | Potency [2] | Potency [3] | Potency [4] | Potency [5] | Potency [6]

c1ccc2c(c1)cc1ccc3cccc4ccc2c1c34
inactive: Potency [4] | Potency [5]

CN1C2CCC(C)(C)C1CC(OC(=O)C(O)(c1cccs1)c1cccs1)C2 (stereo not drawn)
inactive: Potency [2] | Potency [3] | Potency [4] | Potency [6]

N#Cc1c2ccccc2cc2ccccc12
inactive: Potency [7] | Potency [2] | Potency [4] | Potency [5]

O=c1[nH]c2cc(Cl)ccc2n1C1CCNCC1
inactive: Potency [1] | Potency [2] | Potency [4] | Potency [5] | Potency [6]

CSSC
inactive: Potency [3] | Potency [4] | Potency [5] | Potency [6]

Cc1cc(C2CC2)nc(Nc2ccccc2)n1
active: Potency [3] 27.3 µM
inactive: Potency [8] | Potency [9] | Potency [2] | Potency [4] | Potency [5]

Nc1ccc(Cl)cc1C(=O)c1ccccc1F
inactive: Potency [2] | Potency [4] | Potency [5] | Potency [6]

Clc1c(Cl)c(Cl)c(Cl)c(Cl)c1Cl
inactive: viability change, negative = cytotoxic [8] 3.05% [at 8.47 µM] | activation [3] -2.23% [at 8.36 µM] | viability change, negative = cytotoxic [4] 3.6% [at 8.36 µM] | activity change, negative = cytotoxicity [5] -0.0057% [at 5.95 µM] | activation [6] -2.21% [at 5.95 µM]

C[C@]12CC[C@H]3[C@@H](CCC4=CC(=O)CC[C@@H]43)[C@@H]1CC[C@@H]2OC(=O)CCc1ccco1
active: Potency [2] 29.8 µM [setting not given] | Potency [5] 13.3 µM

CCC(OC(C)=O)C(CC(C)NC)(c1ccccc1)c1ccccc1 (stereo not drawn)
inactive: Potency [7] | Potency [5]
active: Potency [8] 69.2 µM | Potency [4] 77.6 µM

COC(=O)N(OC)c1ccccc1COc1ccn(-c2ccc(Cl)cc2)n1
inactive: Potency [7] | Potency [9] | Potency [5]
active: Potency [3] 0.433 µM | Potency [4] 43.3 µM

C#CCC1=C(C)C(OC(=O)C2C(C=C(C)C)C2(C)C)CC1=O (stereo not drawn)
inactive: Potency [7] | Potency [8] | Potency [2] | Potency [4] | Potency [5]

CC[N+]1(CC)CCC(OC(=O)C(O)(c2ccccc2)c2ccccc2)C1 (stereo not drawn)
inactive: Potency [2] | Potency [3] | Potency [4] | Potency [5] | Potency [6]

S=C=NCCc1ccccc1
inactive: Potency [8] | Potency [9] | Potency [1] | Potency [2]
active: Potency [7] 54.6 µM | Potency [5] 55.1 µM

C[C@@H]1CC2=CC(=O)CC[C@@H]2[C@H]2CC[C@@]3(C)[C@@H](CC[C@]3(C)O)[C@@H]21
inactive: Potency [1] | Potency [2] | Potency [4] | Potency [5] | Potency [6]

CN1CCc2cc3c(cc2C1O)OCO3 (stereo not drawn)
inactive: Potency [7] | Potency [2] | Potency [4] | Potency [5]
active: Potency [6] 39.1 µM

CCOP(=O)(OCC)Oc1nc(Cl)c(Cl)cc1Cl
inactive: Potency [9] | Potency [5]
active: Potency [1] 1.37 µM

CC1=C2C[C@H]3[C@@H](CC=C4C[C@@H](O)CC[C@@]43C)[C@@H]2CC[C@]12O[C@@H]1C[C@H](C)CN[C@H]1[C@H]2C
inactive: Potency [7] | Potency [9] | Potency [2] | Potency [4] | Potency [5] | Potency [6]

O=Cc1ccccc1
inactive: Potency [8] | Potency [2] | Potency [3] | Potency [4] | Potency [5] | Potency [6]

CN1C(=O)[C@@H](NC(=O)c2cc3ccccc3[nH]2)N=C(c2ccccc2)c2ccccc21
inactive: Potency [2] | Potency [4] | Potency [5]

Oc1cc(Cl)c(Cl)c(Cl)c1Cl
active: Potency [7] 11.9 µM | Potency [5] 13.5 µM

COP(=O)(OC)O/C(=C\Cl)c1cc(Cl)c(Cl)cc1Cl
inactive: Potency [7] | Potency [8] | Potency [5] | Potency [6]
active: Potency [1] 4.9 µM

Nc1cc(Cl)ccc1Cl
inactive: Potency [8] | Potency [2] | Potency [3] | Potency [4] | Potency [5] | Potency [6]

CC[C@]1(O)CC[C@H]2[C@@H]3CCC4=CCCC[C@@H]4[C@H]3CC[C@@]21C
inactive: Potency [7] | Potency [9] | Potency [1] | Potency [2] | Potency [3] | Potency [4] | Potency [5] | Potency [6]
